The values that follow come from the supplement of paper PMC12636033.

± gives the standard deviation of the averaged measurements. Whole data set: some 33,000 sequences, median “E-score (rank enrichment, -0.5 to 0.5)” near -0.0068, cut for the highest 2% near 0.24. The list comes from a sample in which the highest values are over-represented; it also holds similar and randomly drawn sequences.

The test system of the assay is muMax20 (Max(13-93) K31hArg/K57hArg, M65Nle). As to the kind of experiment: PBM 8-mer E-score (E-score (rank enrichment, -0.5 to 0.5)); higher = stronger preferential binding. As to the method:
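Protein binding microarray (universal PBM chip covering all 10-mers in fixed probe flanks) with chemically synthesized human Max(13-93) bHLH-LZ analogs (not full-length Max) bearing noncanonical residues (hArg, Tha, Aib, Nle at 65) and aromatic Cys staples. Read-out per 8-mer (and its reverse complement): E-score (rank-based enrichment, -0.5 to 0.5) and Z-score of median probe intensity.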
In the case of GATAATTA, the “PBM 8-mer E-score” value is 0.127 ± 0.021.

Regarding TAATAAAA, the “PBM 8-mer E-score” value is 0.246 ± 0.0097. For GTGTTCTA, the “PBM 8-mer E-score” value stood at 0.169 ± 0.024. Take CCATGTTA: the “PBM 8-mer E-score” value was found to be 0.109 ± 0.039. Then GTGGAAAC, with 0.119 ± 0.033; and ATAATACG, with 0.19 ± 0.015; and ATACAAAT, with 0.273 ± 0.038. For the sequence AGAGCAAT, the “PBM 8-mer E-score” value was determined as -0.0507 ± 0.013. Then AGGCGACA, with -0.105 ± 0.11. The same measure for GCCAATTA: -0.00292 ± 0.022; for CAACGAGA: 0.0722 ± 0.14. Regarding AGTATCTA, the “PBM 8-mer E-score” value was 0.344 ± 0.011. The same measure for ATATTAGA: 0.302 ± 0.026. Then AAGATACT, with 0.117 ± 0.038. Regarding TATTATAA, the “PBM 8-mer E-score” value turned out to be 0.28 ± 0.079. Take GAATATTC: the “PBM 8-mer E-score” value is 0.195 ± 0.08.

With ATGTAGAA, the “PBM 8-mer E-score” value is 0.264 ± 0.0091. Then AGTAAACA, with 0.202 ± 0.092; and CATAACGA, with 0.0556 ± 0.017. The same measure for CCAGCTGC: -0.272 ± 0.12; for GAACGTGA: -0.00796 ± 0.078. Then CCCGCCCG, with -0.0341 ± 0.0082; and CATGATAA, with 0.263 ± 0.034; and AGTGTGAT, with 0.125 ± 0.043.

As for ATTCGTGC, the “PBM 8-mer E-score” value is 0.0424 ± 0.086. Then CCTTTTTA, with 0.0863 ± 0.063. The same measure for CCCTTATA: 0.199 ± 0.086; for ACATGAAC: 0.0854 ± 0.018. With GCGAAATA, the “PBM 8-mer E-score” value is 0.104 ± 0.11.

As to AGCGATTC, the “PBM 8-mer E-score” value is -0.0904 ± 0.024. For CTTAAATA, the “PBM 8-mer E-score” value is 0.0909 ± 0.014. Then ATCACATA, with 0.168 ± 0.048; and CACCCGGG, with -0.361 ± 0.014.

On to AGTTGAAG, for which the “PBM 8-mer E-score” value is 0.0533 ± 0.067. The same measure for ATCAGCGC: -0.0642 ± 0.0034. Then ACCCAACC, with 0.0711 ± 0.054. The same measure for CAAGTATA: 0.187 ± 0.011; for CCATAATA: 0.213 ± 0.05.

For ACCCAATA, the “PBM 8-mer E-score” value is 0.132 ± 0.054. Then CATTATAA, with 0.0818 ± 0.00099; and AATCTTTG, with 0.0923 ± 0.013.

For GTTTTCAA, the “PBM 8-mer E-score” value came out at 0.258 ± 0.079. Then GAGGAGCC, with -0.1 ± 0.084. Then TAGGTTCA, with -0.12 ± 0.087; and TGCACCCA, with 0.0653 ± 0.034. The same measure for CGAGTAAA: 0.0289 ± 0.1. GAAGAACA: the “PBM 8-mer E-score” value is 0.127 ± 0.031.

Take ATAACTAA: the “PBM 8-mer E-score” value was 0.245 ± 0.0085. The same measure for AACATACC: 0.0171 ± 0.02; for TCCACCCA: 0.00135 ± 0.18. The same measure for ACTACATC: 0.224 ± 0.007; for AGCTCCCC: -0.0268 ± 0.092. Turning to TCATGAGA, the “PBM 8-mer E-score” value was found to be 0.111 ± 0.0016. For the sequence CCTAGCCG, the “PBM 8-mer E-score” value worked out at -0.253 ± 0.052. The same measure for GGAAATAA: 0.154 ± 0.013; for TACGTAGA: 0.0117 ± 0.044; for GCATTGCA: 0.14 ± 0.028. The same measure for ACATGCTA: 0.164 ± 0.071; for CATAAAAA: 0.254 ± 0.044. Then GAACATAA, with 0.123 ± 0.095. Consider ACATAATC, for which the “PBM 8-mer E-score” value is 0.0995 ± 0.051.

As to CCAACAGA, the “PBM 8-mer E-score” value was -0.00227 ± 0.052. The same measure for AGACGTGC: -0.0738 ± 0.042; for ATACATAA: 0.255 ± 0.032. As for AAAAGCAC, the “PBM 8-mer E-score” value came out at 0.162 ± 0.061. The same measure for ACGACTCA: -0.0769 ± 0.055. The same measure for AACAATAT: 0.207 ± 0.061; for AGCACGTG: 0.436 ± 0.07; for GACGGATA: -0.139 ± 0.049. The same measure for ATCAAACA: 0.29 ± 0.056; for ACAGCGGA: -0.0346 ± 0.033.

On to AAAATACA, for which the “PBM 8-mer E-score” value was 0.159 ± 0.058. The same measure for ACGTGCAC: 0.334 ± 0.11; for GAAATGTA: 0.0974 ± 0.0077.

Consider ACAAAAAG, for which the “PBM 8-mer E-score” value amounted to 0.125 ± 0.074. Then ATAAAGAA, with 0.264 ± 0.018; and ATACGTGA, with 0.068 ± 0.019.

As to AATAATGG, the “PBM 8-mer E-score” value was 0.0129 ± 0.086. Then GTTTCCTA, with 0.307 ± 0.033; and ACGTGAGG, with 0.111 ± 0.1; and TATGAGGA, with -0.0378 ± 0.11. The same measure for AACGCTAG: -0.145 ± 0.08; for ATGCGGGG: -0.0713 ± 0.071; for GGGAACAA: 0.144 ± 0.0098. Consider CGCAGAGA, for which the “PBM 8-mer E-score” value is -0.0723 ± 0.14. The same measure for AGTTATAC: 0.143 ± 0.075.
